About 83,000 compounds went through this panel and 20% of them were active in at least one assay; those are over-represented in the sample as a whole.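 The endpoint reported here, percent growth, reads 100 for growth as untreated, 0 for no net growth and -100 for all cells dead.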 The source made the active and inactive calls. The calls were made as follows: active = growth percent below 10; inactive = the rest.
Columns and labels:
Assay in all cases: NCI-60 one-dose screen, 48 h (100 = growth as untreated, 0 = no growth, -100 = all killed)
Settings in all cases: 10 µM unless noted
[1] = tested on: NCI-H23 lung
[2] = tested on: NCI-H322M lung
[3] = tested on: HOP-62 NSCLC
[4] = tested on: NCI-H460 lung
[5] = tested on: HOP-92 NSCLC
[6] = tested on: NCI-H522 lung
[7] = tested on: A549/ATCC NSCLC
[8] = tested on: 786-0 renal
[9] = tested on: COLO 205 colon
[10] = tested on: DU-145 prostate
[11] = tested on: K-562 leukemia
[12] = tested on: MALME-3M melanoma
[13] = tested on: MDA-MB-231 breast
[14] = tested on: RXF 393 renal
[15] = tested on: SF-268 CNS
[16] = tested on: SF-295 CNS
[17] = tested on: SF-539 CNS
[18] = tested on: UACC-257 melanoma
[19] = tested on: M14 melanoma
[20] = tested on: HCT-15 colon

Measured: growth

CC(=Nc1ccccc1)C1=C(O)C(Cc2ccc(F)cc2)NC1=O (stereo not given)
active: [6] -9.06% | [9] -52.1% | [10] 8.32% | [16] 8.24%
inactive: [1] 30.7% | [2] 37.5% | [3] 42.7% | [4] 13.4% | [5] 72.4% | [7] 35.9% | [8] 48.2% | [11] 12.3% | [12] 24.2% | [13] 69.7% | [14] 15.2% | [15] 54.9% | [17] 18.7% | [18] 38.8% | [19] 12.8% | [20] 23.3%

NC1(N2SC(S)=C3CCCC=C32)CCCCC1
inactive: [1] 105% | [2] 99.8% | [3] 101% | [4] 107% | [5] 96.6% | [6] 81.9% | [7] 100% | [8] 106% | [9] 107% | [10] 98.3% | [11] 84.9% | [12] 102% | [13] 107% | [14] 129% | [15] 96.3% | [16] 115% | [17] 104% | [18] 99.8% | [19] 101% | [20] 108%

O=C(Nc1ccc(N2CCNCC2)cc1)c1[nH]ncc1Nc1cc(Oc2ccccc2)ncn1
inactive: [1] 20.6% | [10] 15.9% | [12] 58.4% | [15] 35% | [18] 29.7% | [19] 12.9%
active: [2] -5.19% | [3] 3.29% | [4] -47.1% | [5] -21% | [6] 8.05% | [7] -49.8% | [8] 2.25% | [9] -49.1% | [11] 8.34% | [13] -20.9% | [14] -89.2% | [16] -70.2% | [17] -46.2% | [20] -35.9%

Fc1cccc(COc2ccc(Nc3ncnc4onc(-c5ccccc5)c34)cc2)c1
inactive: [1] 18.1% | [2] 23.1% | [3] 33.4% | [5] 46.3% | [7] 19.9% | [11] 12.1% | [12] 41% | [13] 13.8% | [15] 29.2% | [18] 54.8% | [20] 20.2%
active: [4] 2.61% | [6] 5.66% | [8] 8.18% | [9] 8.73% | [10] -29.8% | [14] -26.6% | [16] 2.77% | [17] -42.4% | [19] -23%

O=c1oc2ccc(F)cc2c(=O)n1-c1ccc(Cl)cc1F
inactive: [9] 11.7% | [10] 17.1% | [15] 12.7%
active: [1] 4.57% | [2] 7.62% | [3] -5.38% | [4] 3.17% | [5] -14.3% | [6] -16.9% | [7] 3.43% | [8] 1.85% | [11] 7.39% | [12] -19.6% | [13] -17.2% | [14] -2.79% | [16] -28.5% | [17] 4.31% | [18] -17.4% | [19] 5.11% | [20] 7.49%

COC(=O)[C@@H]1CCCN1C(=O)[C@H]1CCCN1C(=O)[C@@H](Cc1c[nH]c2ccccc12)NC(=S)Nc1cc(C(F)(F)F)cc(C(F)(F)F)c1
inactive: [1] 63.8% | [2] 38.8% | [3] 65.2% | [4] 16.2% | [5] 80.9% | [6] 69.8% | [7] 28.4% | [8] 52.5% | [9] 22% | [10] 57.7% | [11] 27.6% | [12] 71.1% | [13] 25.4% | [14] 48.5% | [15] 38% | [17] 62% | [18] 69.5% | [19] 39.8% | [20] 43.5%
active: [16] -52.2%

Cc1nc2ccccc2c(/C=C/c2ccccc2)c1C(=O)/C=C/c1ccc(Cl)cc1
inactive: [1] 34.8% | [2] 50% | [3] 11.7% | [5] 46.9% | [7] 25.3% | [9] 31.3% | [12] 40.8% | [15] 44.6% | [16] 29% | [17] 26.6% | [18] 29.9% | [19] 17.1%
active: [4] -37.6% | [6] -18.9% | [8] 2.52% | [10] 4.72% | [11] 5.19% | [13] 8.28% | [14] -28.2% | [20] -13.2%

CCCCNc1nc(NC(C)(C)C)nc(NC(C)(C)C)n1
active: [14] -7.69% | [16] -19.5%
inactive: [1] 47.9% | [2] 97.8% | [3] 84.1% | [4] 82.5% | [5] 48.6% | [6] 52.8% | [7] 56.3% | [8] 48.2% | [9] 63.5% | [10] 74.6% | [11] 20.8% | [12] 87.3% | [13] 72% | [15] 91.7% | [17] 51% | [18] 81% | [19] 57.5% | [20] 57.6%

Oc1ccc(-c2nc(-c3ccc4oc5ccc(-c6[nH]c(-c7ccc(O)cc7)nc6-c6ccccc6)cc5c4c3)c(-c3ccccc3)[nH]2)cc1
inactive: [1] 43.9% | [2] 78.6% | [3] 73.3% | [4] 59.1% | [5] 25.7% | [6] 59.4% | [7] 65.8% | [8] 86.4% | [9] 53.8% | [10] 89% | [11] 22.7% | [12] 43.1% | [13] 59.5% | [14] 84.9% | [15] 63.5% | [16] 15.6% | [17] 79.4% | [18] 34.5% | [19] 65.5% | [20] 78.8%

COc1ccc(Nc2cc(C)nc(NCc3ccccc3)n2)cc1
active: [7] 7.95% | [9] 3.51% | [11] 5.22% | [13] -18.1% | [14] -16.2% | [16] -30.7% | [19] 8.52%
inactive: [1] 56% | [2] 61.9% | [3] 38.5% | [4] 11.9% | [5] 21.6% | [6] 19.9% | [8] 34.1% | [10] 45.4% | [12] 13.6% | [15] 47.8% | [17] 47.5% | [18] 46.8% | [20] 26.1%

CCOC(=O)c1sc(-c2ccc(OS(=O)(=O)C[C@]34CCC(CC3=O)C4(C)C)c(C=O)c2)nc1C
active: [3] 8.26% | [4] -1.32% | [6] 1.5% | [9] -34.9% | [11] 7.5% | [18] 4.31% | [19] 3.97% | [20] 5.75%
inactive: [1] 28.5% | [2] 50.4% | [5] 38.4% | [7] 15.4% | [8] 27.4% | [10] 21.3% | [12] 38.1% | [13] 19.7% | [14] 52.9% | [15] 15% | [16] 26.2% | [17] 43.2%

O=c1c2cc(F)cc(Cl)c2sc2c(Cl)nc3ccccc3c12
inactive: [1] 90.5% | [2] 97.8% | [3] 89.4% | [4] 100% | [5] 99.3% | [6] 77% | [7] 111% | [8] 110% | [9] 116% | [10] 109% | [11] 110% | [12] 88.9% | [13] 84% | [14] 100% | [15] 98.5% | [16] 101% | [17] 97% | [18] 114% | [19] 99.5% | [20] 103%

Cn1cc([C@@H]2Nc3ccc4[nH]ncc4c3[C@H]3[C@H]4CCC(C4)[C@H]32)c(C(F)(F)F)n1
active: [6] 2.48%
inactive: [1] 90.6% | [2] 89.5% | [3] 53% | [4] 27.9% | [5] 64.1% | [7] 41.1% | [8] 59.1% | [9] 52.7% | [10] 72.9% | [11] 15.7% | [12] 40.2% | [13] 61.6% | [14] 53.4% | [15] 53% | [16] 37.7% | [17] 41.1% | [18] 50.1% | [19] 27.5% | [20] 30.8%

Nc1ccc(-c2nn3c(CCC(=O)c4nc5ncccc5[nH]4)nnc3s2)c(O)c1
inactive: [1] 83.1% | [2] 87.5% | [3] 85.7% | [4] 93.4% | [5] 85.4% | [6] 81.2% | [7] 89.6% | [8] 99.2% | [9] 99.6% | [10] 96.5% | [11] 105% | [12] 93% | [13] 71.2% | [14] 84.9% | [15] 73.5% | [16] 97.1% | [17] 89.1% | [18] 101% | [19] 96.5% | [20] 95.8%

CC1=C(C(=O)OCC2CCN(C(=O)OC(C)(C)C)CC2)[C@H](c2cccc(Br)c2)C2=C(CC(C)(C)CC2=O)N1
active: [4] 8.59%
inactive: [1] 48.4% | [2] 57.2% | [3] 55.7% | [5] 61.7% | [6] 19.8% | [7] 17.3% | [8] 44.1% | [9] 27.4% | [10] 38.3% | [11] 15.8% | [12] 26.1% | [13] 46% | [14] 66.3% | [15] 33.1% | [16] 39.9% | [17] 41.2% | [18] 29.1% | [19] 29.8% | [20] 21%

From PubChem BioAssay (NCI)
